# Test results from paper PMC7862700, “An all-to-all approach to the identification of sequence-specific readers for epigenetic DNA modifications on cytosine”.
# Tests used:
# Assay in all cases: DAPPL (digital affinity profiling via proximity ligation, sequencing); 10 mM Tris-HCl pH 7.5, 50 mM NaCl, 1 mM DTT, 4% glycerol, room temperature, 30 min; GST-TFs on glutathione beads, 16-mer random dsDNA library, 0.1% formaldehyde crosslink after washing; high values mean tight binding
# FLI1 = biological target: T1, FLI1 (Homo sapiens, UniProt Q01543 1-452); settings: protein: recombinant; tags: N-terminal GST; dsDNA, one strand shown
# T1 sequence: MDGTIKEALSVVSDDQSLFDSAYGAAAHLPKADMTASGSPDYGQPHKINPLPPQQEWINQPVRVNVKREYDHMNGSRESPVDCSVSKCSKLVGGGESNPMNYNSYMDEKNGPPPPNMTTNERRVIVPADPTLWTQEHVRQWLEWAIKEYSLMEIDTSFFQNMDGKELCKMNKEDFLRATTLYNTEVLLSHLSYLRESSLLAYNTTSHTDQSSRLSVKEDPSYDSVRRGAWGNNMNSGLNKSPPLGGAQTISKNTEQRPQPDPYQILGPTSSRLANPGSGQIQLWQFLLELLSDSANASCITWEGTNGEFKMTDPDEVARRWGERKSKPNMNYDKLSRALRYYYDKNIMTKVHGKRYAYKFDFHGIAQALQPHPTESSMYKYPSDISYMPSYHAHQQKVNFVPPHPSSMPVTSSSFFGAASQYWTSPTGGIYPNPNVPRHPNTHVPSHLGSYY
# Procedure, shortened: (§1)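 Pools of DNA-barcoded human transcription factors, expressed in yeast as GST fusions on glutathione beads and combined with a tag-only sample, were incubated with 200 nmole of a 16-mer random double-stranded DNA library. Incubation took 30 min at room temperature in Tris/NaCl/DTT/glycerol buffer and was followed by washing, 0.1% formaldehyde crosslinking, proximity ligation (BsaI/T4 ligase, 1 h, 37 °C), PCR amplification and sequencing on an Illumina NextSeq500. Binding signal is the ratio of a hexamer's read frequency for a factor to its frequency for the tag-only sample.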
# ELK1 = biological target: T2, ELK1 (Homo sapiens, UniProt P19419 1-428); settings: protein: recombinant; tags: N-terminal GST; dsDNA, one strand shown
# T2 sequence: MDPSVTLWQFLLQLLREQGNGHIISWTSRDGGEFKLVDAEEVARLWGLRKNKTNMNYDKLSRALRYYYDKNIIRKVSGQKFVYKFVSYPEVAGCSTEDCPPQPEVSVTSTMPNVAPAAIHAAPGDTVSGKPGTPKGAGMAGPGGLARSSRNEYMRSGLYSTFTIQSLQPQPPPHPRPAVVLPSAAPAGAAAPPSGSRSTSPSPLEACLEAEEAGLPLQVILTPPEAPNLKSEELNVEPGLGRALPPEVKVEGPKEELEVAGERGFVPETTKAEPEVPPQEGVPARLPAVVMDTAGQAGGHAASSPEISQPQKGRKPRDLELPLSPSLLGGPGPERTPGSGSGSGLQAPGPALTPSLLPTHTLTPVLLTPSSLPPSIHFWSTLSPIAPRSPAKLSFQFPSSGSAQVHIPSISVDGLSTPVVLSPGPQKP
# Procedure, shortened: as §1
# GABPA = biological target: T3, GABPA (Homo sapiens, UniProt Q06546 1-454); settings: protein: recombinant; tags: N-terminal GST; dsDNA, one strand shown
# T3 sequence: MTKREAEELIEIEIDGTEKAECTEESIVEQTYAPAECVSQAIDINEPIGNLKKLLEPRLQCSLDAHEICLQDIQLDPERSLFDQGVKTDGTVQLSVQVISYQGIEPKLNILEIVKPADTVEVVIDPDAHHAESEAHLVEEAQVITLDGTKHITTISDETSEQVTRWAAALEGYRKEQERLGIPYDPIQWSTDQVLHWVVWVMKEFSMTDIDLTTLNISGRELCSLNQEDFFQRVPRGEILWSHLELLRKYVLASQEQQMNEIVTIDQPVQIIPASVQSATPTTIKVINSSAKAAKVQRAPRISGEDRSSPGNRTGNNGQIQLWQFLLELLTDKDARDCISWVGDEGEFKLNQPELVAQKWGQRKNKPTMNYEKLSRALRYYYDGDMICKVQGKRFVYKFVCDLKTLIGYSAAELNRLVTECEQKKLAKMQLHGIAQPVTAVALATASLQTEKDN
# Procedure, shortened: as §1
# ERG = biological target: T4, ERG (Homo sapiens, UniProt P11308 1-479); settings: protein: recombinant; tags: N-terminal GST; dsDNA, one strand shown
# T4 sequence: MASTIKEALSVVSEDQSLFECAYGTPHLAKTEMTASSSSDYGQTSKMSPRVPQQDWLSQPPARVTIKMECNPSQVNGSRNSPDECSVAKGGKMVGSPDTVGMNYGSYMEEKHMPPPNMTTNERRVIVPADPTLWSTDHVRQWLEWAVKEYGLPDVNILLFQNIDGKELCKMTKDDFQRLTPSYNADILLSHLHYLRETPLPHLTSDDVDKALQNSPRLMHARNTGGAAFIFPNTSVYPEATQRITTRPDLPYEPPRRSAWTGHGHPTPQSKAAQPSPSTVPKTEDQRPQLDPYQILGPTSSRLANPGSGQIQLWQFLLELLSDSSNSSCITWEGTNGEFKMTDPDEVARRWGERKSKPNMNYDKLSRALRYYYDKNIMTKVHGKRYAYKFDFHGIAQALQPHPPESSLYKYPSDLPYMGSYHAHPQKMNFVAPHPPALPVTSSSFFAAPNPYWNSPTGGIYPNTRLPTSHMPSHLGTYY
# Procedure, shortened: as §1
# ELF1 = ELF1 (Homo sapiens, UniProt P32519 1-619); settings: protein: recombinant; tags: N-terminal GST; dsDNA, one strand shown
# Sequence of ELF1 (P32519 whole entry): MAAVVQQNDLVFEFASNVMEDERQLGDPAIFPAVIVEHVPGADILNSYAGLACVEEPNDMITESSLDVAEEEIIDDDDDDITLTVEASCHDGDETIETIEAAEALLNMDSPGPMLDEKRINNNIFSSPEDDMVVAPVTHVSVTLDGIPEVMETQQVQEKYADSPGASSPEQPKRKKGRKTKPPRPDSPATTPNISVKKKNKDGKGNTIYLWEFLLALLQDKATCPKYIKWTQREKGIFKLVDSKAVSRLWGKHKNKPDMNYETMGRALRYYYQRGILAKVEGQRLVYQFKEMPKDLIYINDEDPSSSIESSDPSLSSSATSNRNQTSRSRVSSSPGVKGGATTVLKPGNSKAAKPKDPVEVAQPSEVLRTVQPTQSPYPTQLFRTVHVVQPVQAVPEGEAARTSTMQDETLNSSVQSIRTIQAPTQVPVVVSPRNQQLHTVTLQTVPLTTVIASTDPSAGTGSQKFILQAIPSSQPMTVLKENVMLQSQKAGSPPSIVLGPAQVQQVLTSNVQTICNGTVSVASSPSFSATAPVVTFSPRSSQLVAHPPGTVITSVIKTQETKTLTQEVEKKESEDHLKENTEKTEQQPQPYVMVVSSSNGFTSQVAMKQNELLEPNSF
# Procedure, shortened: as §1
# EHF = biological target: T5, EHF (Homo sapiens, UniProt Q9NZC4 1-300); settings: protein: recombinant; tags: N-terminal GST; dsDNA, one strand shown
# T5 sequence: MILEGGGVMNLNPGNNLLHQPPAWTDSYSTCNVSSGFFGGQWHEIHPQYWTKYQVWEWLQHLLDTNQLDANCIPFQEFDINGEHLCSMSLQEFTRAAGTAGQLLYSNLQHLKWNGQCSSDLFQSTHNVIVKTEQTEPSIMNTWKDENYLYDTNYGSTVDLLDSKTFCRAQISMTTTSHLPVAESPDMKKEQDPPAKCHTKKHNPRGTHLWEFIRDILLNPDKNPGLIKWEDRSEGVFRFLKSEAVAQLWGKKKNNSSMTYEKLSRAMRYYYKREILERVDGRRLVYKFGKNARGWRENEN
# Procedure, shortened: as §1
# SPI1 = SPI1 (Homo sapiens, UniProt P17947 1-270); settings: protein: recombinant; tags: N-terminal GST; dsDNA, one strand shown
# Procedure, shortened: as §1
# SPIB = SPIB (Homo sapiens, UniProt Q01892 1-262); settings: protein: recombinant; tags: N-terminal GST; dsDNA, one strand shown
# Sequence of SPIB (Q01892 whole entry): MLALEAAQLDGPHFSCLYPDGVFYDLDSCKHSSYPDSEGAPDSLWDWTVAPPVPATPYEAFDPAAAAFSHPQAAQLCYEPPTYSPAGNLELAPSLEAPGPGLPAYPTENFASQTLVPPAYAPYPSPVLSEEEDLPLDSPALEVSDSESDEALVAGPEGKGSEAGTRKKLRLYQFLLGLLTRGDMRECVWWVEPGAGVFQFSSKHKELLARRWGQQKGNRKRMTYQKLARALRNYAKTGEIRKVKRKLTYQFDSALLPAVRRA
# Procedure, shortened: as §1
# ELK3 = biological target: T6, ELK3 (Homo sapiens, UniProt P41970 1-407); settings: protein: recombinant; tags: N-terminal GST; dsDNA, one strand shown
# T6 sequence: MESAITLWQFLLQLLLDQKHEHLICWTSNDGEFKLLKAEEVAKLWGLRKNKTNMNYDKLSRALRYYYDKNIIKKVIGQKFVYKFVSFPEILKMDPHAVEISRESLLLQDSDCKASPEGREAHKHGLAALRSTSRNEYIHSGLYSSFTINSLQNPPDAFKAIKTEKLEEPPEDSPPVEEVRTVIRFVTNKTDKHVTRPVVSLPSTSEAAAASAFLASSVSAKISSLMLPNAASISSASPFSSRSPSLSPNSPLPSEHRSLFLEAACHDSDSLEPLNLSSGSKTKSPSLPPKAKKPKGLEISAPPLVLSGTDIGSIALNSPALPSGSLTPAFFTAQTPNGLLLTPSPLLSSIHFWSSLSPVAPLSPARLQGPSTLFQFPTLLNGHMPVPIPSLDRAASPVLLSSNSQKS
# Procedure, shortened: as §1
# FEV = biological target: T7, FEV (Homo sapiens, UniProt Q99581 1-238); settings: protein: recombinant; tags: N-terminal GST; dsDNA, one strand shown
# T7 sequence: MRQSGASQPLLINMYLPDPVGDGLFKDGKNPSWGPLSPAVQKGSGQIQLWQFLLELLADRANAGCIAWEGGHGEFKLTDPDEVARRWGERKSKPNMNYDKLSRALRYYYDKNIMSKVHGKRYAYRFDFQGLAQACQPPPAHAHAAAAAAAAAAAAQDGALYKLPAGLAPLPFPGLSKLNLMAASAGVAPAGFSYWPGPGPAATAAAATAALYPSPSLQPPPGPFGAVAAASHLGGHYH
# Procedure, shortened: as §1
# ETV5 = ETV5 (Homo sapiens, UniProt P41161 1-510); settings: protein: recombinant; tags: N-terminal GST; dsDNA, one strand shown
# Sequence of ETV5 (P41161 whole entry): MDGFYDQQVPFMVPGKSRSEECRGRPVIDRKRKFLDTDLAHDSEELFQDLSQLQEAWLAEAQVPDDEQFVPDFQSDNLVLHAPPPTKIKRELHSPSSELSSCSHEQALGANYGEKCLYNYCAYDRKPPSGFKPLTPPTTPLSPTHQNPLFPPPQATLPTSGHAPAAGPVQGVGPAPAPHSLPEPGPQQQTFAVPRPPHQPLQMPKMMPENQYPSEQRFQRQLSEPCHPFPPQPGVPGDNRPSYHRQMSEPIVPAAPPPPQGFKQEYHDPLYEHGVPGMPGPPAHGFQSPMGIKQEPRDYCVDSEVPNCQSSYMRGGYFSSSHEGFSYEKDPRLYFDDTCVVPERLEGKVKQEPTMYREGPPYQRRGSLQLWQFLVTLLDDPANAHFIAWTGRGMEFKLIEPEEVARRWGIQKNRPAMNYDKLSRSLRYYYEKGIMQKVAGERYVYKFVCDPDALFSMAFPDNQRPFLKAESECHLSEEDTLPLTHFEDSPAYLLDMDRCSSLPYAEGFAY
# Procedure, shortened: as §1
# HSF1 = HSF1 (Homo sapiens, UniProt Q00613 1-529); settings: protein: recombinant; tags: N-terminal GST; chain copies: 3; dsDNA, one strand shown
# Sequence of HSF1 (Q00613 whole entry): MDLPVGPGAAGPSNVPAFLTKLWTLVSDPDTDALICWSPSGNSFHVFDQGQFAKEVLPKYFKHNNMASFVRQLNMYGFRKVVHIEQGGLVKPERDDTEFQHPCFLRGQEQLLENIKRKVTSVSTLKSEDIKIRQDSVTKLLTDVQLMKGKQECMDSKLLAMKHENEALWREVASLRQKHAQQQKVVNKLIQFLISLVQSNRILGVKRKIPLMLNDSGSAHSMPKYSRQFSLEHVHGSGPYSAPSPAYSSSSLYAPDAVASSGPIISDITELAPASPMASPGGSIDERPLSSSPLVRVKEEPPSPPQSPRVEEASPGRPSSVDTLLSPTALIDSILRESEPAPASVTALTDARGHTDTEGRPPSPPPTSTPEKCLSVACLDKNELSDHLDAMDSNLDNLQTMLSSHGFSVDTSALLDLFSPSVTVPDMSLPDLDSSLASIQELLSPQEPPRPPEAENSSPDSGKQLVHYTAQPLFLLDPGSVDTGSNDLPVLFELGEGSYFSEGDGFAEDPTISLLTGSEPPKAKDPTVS
# Procedure, shortened: as §1
# SPIC = biological target: T8, SPIC (Homo sapiens, UniProt Q8N5J4 1-248); settings: protein: recombinant; tags: N-terminal GST; dsDNA, one strand shown
# T8 sequence: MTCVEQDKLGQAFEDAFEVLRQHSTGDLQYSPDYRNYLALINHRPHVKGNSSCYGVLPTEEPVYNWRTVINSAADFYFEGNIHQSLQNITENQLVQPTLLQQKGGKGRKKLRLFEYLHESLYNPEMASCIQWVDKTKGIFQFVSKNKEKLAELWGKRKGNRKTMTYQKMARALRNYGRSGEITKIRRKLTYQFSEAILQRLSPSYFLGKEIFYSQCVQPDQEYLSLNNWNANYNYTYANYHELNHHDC
# Procedure, shortened: as §1
# ELF4 = ELF4 (Homo sapiens, UniProt Q99607 1-663); settings: protein: recombinant; tags: N-terminal GST; dsDNA, one strand shown
# Sequence of ELF4 (Q99607 whole entry): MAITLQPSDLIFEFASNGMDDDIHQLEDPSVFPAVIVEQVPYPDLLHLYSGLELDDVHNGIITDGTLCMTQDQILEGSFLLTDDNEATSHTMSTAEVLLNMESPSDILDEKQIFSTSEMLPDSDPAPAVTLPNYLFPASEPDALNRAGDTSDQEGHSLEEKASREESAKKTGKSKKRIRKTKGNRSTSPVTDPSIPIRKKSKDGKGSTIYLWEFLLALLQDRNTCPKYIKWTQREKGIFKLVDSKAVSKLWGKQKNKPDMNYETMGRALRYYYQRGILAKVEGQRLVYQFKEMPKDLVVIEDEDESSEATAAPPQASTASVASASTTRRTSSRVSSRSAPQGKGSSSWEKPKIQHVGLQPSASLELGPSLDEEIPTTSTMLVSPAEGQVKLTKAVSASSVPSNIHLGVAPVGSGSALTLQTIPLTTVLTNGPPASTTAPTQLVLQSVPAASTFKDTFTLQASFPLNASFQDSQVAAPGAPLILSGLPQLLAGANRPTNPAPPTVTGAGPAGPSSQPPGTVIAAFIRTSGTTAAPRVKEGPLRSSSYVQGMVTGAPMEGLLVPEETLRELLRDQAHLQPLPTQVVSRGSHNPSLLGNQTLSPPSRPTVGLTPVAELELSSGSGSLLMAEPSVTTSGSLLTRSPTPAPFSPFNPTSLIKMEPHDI
# Procedure, shortened: as §1
# ELK4 = biological target: T9, ELK4 (Homo sapiens, UniProt P28324-2 1-405); settings: protein: recombinant; tags: N-terminal GST; dsDNA, one strand shown
# T9 sequence: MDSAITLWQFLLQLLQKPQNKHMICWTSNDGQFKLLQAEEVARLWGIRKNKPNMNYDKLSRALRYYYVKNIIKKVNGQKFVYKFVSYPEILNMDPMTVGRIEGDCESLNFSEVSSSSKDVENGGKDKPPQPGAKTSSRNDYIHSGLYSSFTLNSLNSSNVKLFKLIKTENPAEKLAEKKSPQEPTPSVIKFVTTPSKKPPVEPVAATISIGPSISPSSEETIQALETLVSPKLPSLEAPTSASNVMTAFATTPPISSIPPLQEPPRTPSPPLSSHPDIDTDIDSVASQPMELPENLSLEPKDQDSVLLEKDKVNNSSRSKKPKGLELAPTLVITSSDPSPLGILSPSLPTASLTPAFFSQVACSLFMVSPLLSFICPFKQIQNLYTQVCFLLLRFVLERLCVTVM
# Procedure, shortened: as §1
# ETV2 = biological target: T10, ETV2 (Homo sapiens, UniProt O00321 1-342); settings: protein: recombinant; tags: N-terminal GST; dsDNA, one strand shown
# T10 sequence: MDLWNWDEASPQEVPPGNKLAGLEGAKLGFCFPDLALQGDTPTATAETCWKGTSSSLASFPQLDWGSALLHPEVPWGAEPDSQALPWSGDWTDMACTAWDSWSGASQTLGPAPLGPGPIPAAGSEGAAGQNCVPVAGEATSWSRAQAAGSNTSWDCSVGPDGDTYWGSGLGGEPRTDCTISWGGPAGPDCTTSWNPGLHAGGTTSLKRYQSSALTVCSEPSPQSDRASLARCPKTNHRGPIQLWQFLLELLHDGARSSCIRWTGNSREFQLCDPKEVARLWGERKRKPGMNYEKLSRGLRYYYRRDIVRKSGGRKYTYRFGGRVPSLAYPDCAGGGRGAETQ
# Procedure, shortened: as §1
# ELF3 = biological target: T11, ELF3 (Homo sapiens, UniProt P78545 1-371); settings: protein: recombinant; tags: N-terminal GST; dsDNA, one strand shown
# T11 sequence: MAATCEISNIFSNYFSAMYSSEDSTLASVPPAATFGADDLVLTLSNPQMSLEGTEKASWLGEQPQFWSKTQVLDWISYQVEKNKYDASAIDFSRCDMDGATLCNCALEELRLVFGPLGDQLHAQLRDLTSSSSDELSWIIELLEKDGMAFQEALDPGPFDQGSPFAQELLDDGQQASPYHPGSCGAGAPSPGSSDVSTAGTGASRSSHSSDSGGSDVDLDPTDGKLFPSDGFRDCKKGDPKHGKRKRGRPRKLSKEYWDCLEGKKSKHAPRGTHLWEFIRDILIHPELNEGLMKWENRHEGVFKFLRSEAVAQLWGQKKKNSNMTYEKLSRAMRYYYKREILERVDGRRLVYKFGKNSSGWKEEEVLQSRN
# Procedure, shortened: as §1
# CRX = CRX (Homo sapiens, UniProt O43186 1-299); settings: protein: recombinant; tags: N-terminal GST; dsDNA, one strand shown
# Sequence of CRX (O43186 whole entry): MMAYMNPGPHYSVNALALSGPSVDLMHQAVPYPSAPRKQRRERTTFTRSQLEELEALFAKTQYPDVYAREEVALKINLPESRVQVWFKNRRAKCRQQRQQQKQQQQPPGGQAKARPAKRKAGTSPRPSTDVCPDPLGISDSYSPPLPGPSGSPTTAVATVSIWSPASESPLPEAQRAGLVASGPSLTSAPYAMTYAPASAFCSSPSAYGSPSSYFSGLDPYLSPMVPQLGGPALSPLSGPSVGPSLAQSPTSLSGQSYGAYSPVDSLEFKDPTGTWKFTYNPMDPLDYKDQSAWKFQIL
# Procedure, shortened: as §1
# ETV1 = ETV1 (Homo sapiens, UniProt P50549 1-477); settings: protein: recombinant; tags: N-terminal GST; dsDNA, one strand shown
# Sequence of ETV1 (P50549 whole entry): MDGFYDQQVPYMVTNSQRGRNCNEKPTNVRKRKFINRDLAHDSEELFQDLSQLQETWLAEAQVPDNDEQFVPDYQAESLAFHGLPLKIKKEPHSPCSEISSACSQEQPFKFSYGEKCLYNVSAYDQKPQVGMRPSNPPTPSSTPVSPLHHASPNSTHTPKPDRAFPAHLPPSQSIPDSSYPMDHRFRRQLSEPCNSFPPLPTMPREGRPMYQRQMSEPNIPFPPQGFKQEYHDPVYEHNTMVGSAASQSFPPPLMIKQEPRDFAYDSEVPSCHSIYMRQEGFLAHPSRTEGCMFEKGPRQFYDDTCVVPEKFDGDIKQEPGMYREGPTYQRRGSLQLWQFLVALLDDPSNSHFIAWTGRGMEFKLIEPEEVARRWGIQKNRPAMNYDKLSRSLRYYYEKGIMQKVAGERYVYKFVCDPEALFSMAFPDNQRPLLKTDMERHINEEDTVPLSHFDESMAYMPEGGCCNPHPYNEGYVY
# Procedure, shortened: as §1
sequence,measurement,setting,value
AAGATG,binding signal,FLI1,"1.17 fold enrichment (6-mer frequency, TF over GST control)"
same,binding signal,ELK1,"1.17 fold enrichment (6-mer frequency, TF over GST control)"
same,binding signal,GABPA,"1.11 fold enrichment (6-mer frequency, TF over GST control)"
same,binding signal,ERG,"1.11 fold enrichment (6-mer frequency, TF over GST control)"
same,binding signal,ELF1,"1.09 fold enrichment (6-mer frequency, TF over GST control)"
same,binding signal,EHF,"1.1 fold enrichment (6-mer frequency, TF over GST control)"
same,binding signal,SPI1,"1.09 fold enrichment (6-mer frequency, TF over GST control)"
same,binding signal,SPIB,"1.16 fold enrichment (6-mer frequency, TF over GST control)"
same,binding signal,ELK3,"1.19 fold enrichment (6-mer frequency, TF over GST control)"
same,binding signal,FEV,"1.01 fold enrichment (6-mer frequency, TF over GST control)"
same,binding signal,ETV5,"1.14 fold enrichment (6-mer frequency, TF over GST control)"
same,binding signal,HSF1,"1.19 fold enrichment (6-mer frequency, TF over GST control)"
same,binding signal,SPIC,"1.1 fold enrichment (6-mer frequency, TF over GST control)"
same,binding signal,ELF4,"1.24 fold enrichment (6-mer frequency, TF over GST control)"
same,binding signal,ELK4,"1.22 fold enrichment (6-mer frequency, TF over GST control)"
same,binding signal,ETV2,"1.13 fold enrichment (6-mer frequency, TF over GST control)"
same,binding signal,ELF3,"1.19 fold enrichment (6-mer frequency, TF over GST control)"
same,binding signal,CRX,"1.27 fold enrichment (6-mer frequency, TF over GST control)"
same,binding signal,ETV1,"1.12 fold enrichment (6-mer frequency, TF over GST control)"
